Values joined by “and” are separate entries in the source; they are usually repeats but may differ in a detail not shown here. Equal entries are not always repeated. Active and inactive are the calls of the source. How the source made its calls: active means hit-call score of the fitted dose curve at least 0.9, where 1 is the maximum; inactive means score below 0.9.

This passage reports outcome and AC50 results from PubChem BioAssay (EPA / NIEHS).

This test can be described thus: CCTE_Shafer_MEA_dev_spike_duration_mean: CCTE's Neural Network Formation Assay for Mean Spike Duration, Shafer Lab (AID 2284051).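 Further: mean network spike duration pooled as area under curve over DIV 5 to 12 recordings.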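 On AC50: potency for a decrease in mean network spike duration versus DMSO.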 The method in brief: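 With DMSO as baseline, loss of mean network spike duration was scored from extracellular recordings of rat cortical neurons on MEA plates. Exposure spanned plating to DIV 12; the four recording days were collapsed into one AUC value.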
Regarding `C=C(C)C(=O)OCCC(F)(F)C(F)(F)C(F)(F)C(F)(F)C(F)(F)C(F)(F)F`, the call was inactive. Still for that read-out and setting: next, `OCCC(F)(F)C(F)(F)C(F)(F)C(F)(F)C(F)(F)C(F)(F)C(F)(F)C(F)(F)F`: “inactive”; `OCCC(F)(F)C(F)(F)C(F)(F)C(F)(F)C(F)(F)C(F)(F)F`: “inactive”; `c1ccc2cc3c(ccc4ccccc43)cc2c1`: “inactive”.

As usually defined, the AC50 is the concentration giving half of the maximal activity seen. As for `CC#C[C@]1(O)CC[C@H]2[C@@H]3CCC4=CC(=O)CCC4=C3[C@@H](c3ccc(N(C)C)cc3)C[C@@]21C`, the AC50 is 4.55 µM (active) and 21.8 µM (active). Turning to `CN1CCC[C@H]1c1cccnc1`, the compound was classed as inactive. The same measure, in the same setting: next, `c1ccc2c(c1)Cc1ccccc1-2`: “inactive”; `CC(O)CO` (stereo not given): “inactive”. On to `CC1=C(/C=C/C(C)=C/C=C/C(C)=C/C(=O)O)C(C)(C)CCC1`, for which the AC50 was 10.1 µM (active).

For `c1ccc2c(c1)ccc1ccccc12`, the compound was classed as inactive.
